An excerpt weighted towards active compounds, which were near 11% of everything screened.
HP1b chromo inh: HTS for Inhibitors of HP1-beta Chromodomain Interactions with Methylated Histone Tails; actives 0.56% (n = 390,000); AlphaScreen HP1-beta / biotin-H3K9me3 peptide binding; AID 540317, 2011; Potency, µM (series often up to 114 µM), most hits filed as inhibitors; note: nearly all actives have a fitted effect of over 70% in size
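HP1-beta protein (50 nM final) preincubated 30 min at room temperature with biotinylated H3(1-18)K9me3 peptide (50 nM) in PBS pH 7.4, 0.01% Tween-20, then compound added for 30 min. AlphaScreen streptavidin donor/nickel chelate acceptor beads (10 ug/mL final), 30 min dark, luminescence read.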
G9a inh: qHTS Assay for Inhibitors of Histone Lysine Methyltransferase G9a | G9a H3K9 monomethylation, AlphaScreen, 2 h | Potency, µM (titrated, usually from 102 µM), usual class: inhibitors | actives 8.8% (n = 350,000) | AID 504332, 2011; note: nearly all actives have a fitted effect of over 75% in size
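Chemiluminescent proximity detection of H3K9 monomethylation, read after 10 min bead incubation in the dark. Reaction: 20 nM G9a, 500 nM biotin-H3K9 peptide, 20 uM SAM cofactor, 2 h, room temperature, following 15 min enzyme-compound preincubation.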
L3MBTL1 block: qHTS Assay for the Inhibitors of L3MBTL1. Lethal(3)malignant brain tumor-like protein 1 (Homo sapiens), Q9Y468. AlphaScreen L3MBTL1–H3K9me1 peptide binding. Potency, µM (series often up to 57.1 µM), hits mostly inhibitors. actives 0.66% (n = 230,000); note: nearly all actives have a fitted effect of over 60% in size
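Displacement of a biotinylated histone H3(1-15) peptide monomethylated at Lys9 (75 nM) from L3MBTL1 (50 nM) was measured by AlphaScreen after a 30 min room-temperature compound incubation; cefsulodin titration served as intraplate control.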
BAZ2B inh: qHTS Assay for Inhibitors of BAZ2B. Bromodomain adjacent to zinc finger domain protein 2B (Homo sapiens), Q9UIF8. actives 4.4% (n = 360,000). AlphaScreen BAZ2B-H3K14Ac peptide displacement. Potency, µM (titrated, usually from 114 µM), actives largely listed as inhibitors. AID 504333, 2011; note: nearly all actives have a fitted effect of over 60% in size
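Inhibition is scored as reduced AlphaScreen emission. The BAZ2B/b-H3(5-23)K14Ac complex (50 nM each) in PBS pH 7.4, 0.01% Tween-20 meets compound (up to 110 uM) for 30 min at RT before bead addition.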
JMJD2A Tudor inh: qHTS Assay for Inhibitors of JMJD2A-Tudor Domain; Lysine-specific demethylase 4A (Homo sapiens), O75164; AlphaScreen JMJD2A-Tudor / H3K4me3 peptide binding; Potency, µM (doses to about 114 µM), hits mostly inhibitors; actives 4.4% (n = 390,000); AID 504339, 2011; note: nearly all actives have a fitted effect of over 50% in size
Numbers stand for hits; ! = not active in a repeat; [ ] = remark or other dose. Calls come from the whole dose curve; as a rule, active = well fitted inhibition curve with a large enough effect; inconclusive = small, poorly fitted or top-dose-only effect; inactive = no such curve, though single readings can be large or run the other way.

What do the screens show for `CC1Cc2cc(/C(O)=C3/C(=O)C(=O)N(CCCn4ccnc4)C3c3ccco3)ccc2O1` (stereo not given)?
HP1b chromo inh: inactive; G9a inh: inconclusive; L3MBTL1 block: inactive; BAZ2B inh: inconclusive; JMJD2A Tudor inh: 31.6µM

Results for CCCCn1c(-c2nn(C)c(C)c2Cl)n[nH]c1=S ?
HP1b chromo inh: inactive; G9a inh: 11.2µM; L3MBTL1 block: inactive; BAZ2B inh: inactive; JMJD2A Tudor inh: 8.91µM

How did Cc1ccccc1NC(=O)c1ccc(S(=O)(=O)N2CCCC2)cc1 do in these assays?
HP1b chromo inh: inactive; G9a inh: inactive; BAZ2B inh: inactive; JMJD2A Tudor inh: inactive

Results for COc1ccccc1CNc1nc2ccccc2c2nc(-c3cccnc3)nn12 ?
HP1b chromo inh: inactive; G9a inh: inactive; BAZ2B inh: inactive; JMJD2A Tudor inh: inactive

How did Cc1cc(C)c2oc(C(=O)Nc3c(C)n(C)n(-c4ccccc4)c3=O)cc(=O)c2c1 do in these assays?
HP1b chromo inh: inactive; G9a inh: inactive; BAZ2B inh: inactive; JMJD2A Tudor inh: inactive

Results for CC1=NN(C(N)=S)C(=O)C1N=Nc1cccc([N+](=O)[O-])c1 (stereo not given) ?
HP1b chromo inh: inactive; G9a inh: inactive; BAZ2B inh: inactive; JMJD2A Tudor inh: inactive

How did O=Cc1coc2ccc3ccccc3c2c1=O do in these assays?
HP1b chromo inh: inactive; G9a inh: 50µM; L3MBTL1 block: inactive; BAZ2B inh: inactive; JMJD2A Tudor inh: inconclusive

How did CCOC(=O)c1c(NC(=O)COC(=O)/C=C/c2ccco2)sc2c1CC(C)(C)NC2(C)C do in these assays?
HP1b chromo inh: inconclusive; G9a inh: 15.8µM; L3MBTL1 block: inconclusive; BAZ2B inh: inconclusive; JMJD2A Tudor inh: inconclusive

What do the screens show for `COc1cc(NC(=O)CCN2CCN(c3ccccc3)CC2)cc(OC)c1`?
HP1b chromo inh: inactive; G9a inh: inactive; BAZ2B inh: inactive; JMJD2A Tudor inh: inactive

Results for COC(=O)c1ccc(C2Nc3ccc(/C(C)=N/NC(=O)C(OC)c4ccccc4)cc3C3C=CCC32)cc1 (stereo not given) ?
HP1b chromo inh: inactive; G9a inh: 7.1µM; L3MBTL1 block: inactive; BAZ2B inh: 56µM; JMJD2A Tudor inh: 79µM

How did O=C(OCCN1CCOCC1)C(c1ccccc1)c1ccccc1 do in these assays?
HP1b chromo inh: inactive; G9a inh: inactive; L3MBTL1 block: inactive; BAZ2B inh: inactive; JMJD2A Tudor inh: inconclusive

Results for O=C(CSc1ccc2nnc(CCNC(=O)c3ccccc3)n2n1)NCCc1ccccc1 ?
HP1b chromo inh: inactive; G9a inh: inactive; BAZ2B inh: inactive; JMJD2A Tudor inh: inactive

Results for COc1ccc(CSCC(=O)N/N=C/c2ccc(OCC(=O)N3CCCCC3)cc2)cc1 ?
HP1b chromo inh: inactive; G9a inh: inactive[2.33 µM]; BAZ2B inh: inconclusive; JMJD2A Tudor inh: inactive

How did COC(=O)/C=C/C(=O)Nc1ccc(O)c(Cl)c1 do in these assays?
HP1b chromo inh: inactive; G9a inh: 40µM; L3MBTL1 block: inactive; BAZ2B inh: inconclusive; JMJD2A Tudor inh: inactive

Results for Cc1ccc(OCC(=O)NCC2(N3CCN(C)CC3)CCCCC2)cc1 ?
HP1b chromo inh: inactive; G9a inh: inactive; BAZ2B inh: inactive; JMJD2A Tudor inh: inactive

What do the screens show for `OCCN1CCN(CCCN2c3ccccc3Sc3ccc(Cl)cc32)CC1`?
HP1b chromo inh: inactive; G9a inh: inactive[12.7 µM]; L3MBTL1 block: inactive; BAZ2B inh: inconclusive; JMJD2A Tudor inh: inconclusive

How did CCCCCN1CN(S(=O)(=O)c2cccs2)c2nc3ccccc3nc21 do in these assays?
HP1b chromo inh: inactive; G9a inh: 28µM; L3MBTL1 block: inactive; BAZ2B inh: inactive; JMJD2A Tudor inh: inactive

How did CCc1cccc(NC(=O)Nc2cccs2)c1 do in these assays?
HP1b chromo inh: inactive; G9a inh: 13µM; L3MBTL1 block: inactive; BAZ2B inh: inconclusive; JMJD2A Tudor inh: inconclusive

How did CCOc1ccc(C(=O)Nc2ccc(C(=O)OCc3cc(=O)n4c(C)csc4n3)cc2)cc1 do in these assays?
HP1b chromo inh: inactive; G9a inh: inactive; BAZ2B inh: inactive; JMJD2A Tudor inh: inactive

What do the screens show for `Brc1cccc(-c2nnn3c2nc(NCc2ccc4c(c2)OCO4)c2ccccc23)c1`?
HP1b chromo inh: inactive; G9a inh: inactive; BAZ2B inh: inactive; JMJD2A Tudor inh: inactive

How did COc1ccccc1OCCCCN1CCC(C)CC1 do in these assays?
HP1b chromo inh: inconclusive; G9a inh: 25.1µM; BAZ2B inh: inconclusive; JMJD2A Tudor inh: 12.6µM

How did CCc1c(C)sc(NC(=O)C2CC2c2ccccc2)c1C(N)=O (stereo not given) do in these assays?
HP1b chromo inh: inactive; G9a inh: 14µM; L3MBTL1 block: inactive; BAZ2B inh: inactive; JMJD2A Tudor inh: inactive

What do the screens show for `CC1(C)CC(NC(=O)c2ccccn2)CC(C)(C)N1O`?
HP1b chromo inh: inactive; G9a inh: inconclusive; L3MBTL1 block: inactive; BAZ2B inh: 50µM; JMJD2A Tudor inh: inconclusive

How did Cc1ccc(N2C(=O)C(CN3CCCC3)C2c2ccccc2)cc1 (stereo not given) do in these assays?
HP1b chromo inh: inactive; G9a inh: inactive; L3MBTL1 block: inconclusive; BAZ2B inh: inactive; JMJD2A Tudor inh: inactive

Results for Cn1c(SCC(=O)c2ccc(O)c(O)c2)nnc1-c1ccccc1 ?
HP1b chromo inh: inactive; G9a inh: inactive; BAZ2B inh: inconclusive; JMJD2A Tudor inh: inactive

Results for Cc1n[nH]c(=O)c2c(NC(=O)CSc3nnnn3-c3ccc(O)cc3)oc(C)c12 ?
HP1b chromo inh: inactive; G9a inh: inactive[0.501 µM]; L3MBTL1 block: inactive; BAZ2B inh: inactive; JMJD2A Tudor inh: inactive

How did Cc1sc(NC(=O)CCCC(=O)O)c(C#N)c1C do in these assays?
HP1b chromo inh: inactive; G9a inh: inconclusive; BAZ2B inh: inactive; JMJD2A Tudor inh: inactive

What do the screens show for `CC1(C)OC(c2ccccc2)=C/C(=C\C=N\NC(=O)c2ccncc2)O1`?
HP1b chromo inh: inactive; G9a inh: inactive[12.7 µM]; L3MBTL1 block: inactive; BAZ2B inh: 71µM; JMJD2A Tudor inh: inactive

Results for COc1ccccc1CNC(=O)Cc1c(C)c2c(cc(C)c3c(C)coc32)oc1=O ?
HP1b chromo inh: inactive; G9a inh: inactive; BAZ2B inh: inactive; JMJD2A Tudor inh: inactive
